Growth inhibition, inhibition and outcome data for 20 compounds are collected here from PubChem BioAssay.

Values without a mark were called inactive. For some of these results: Results with a measured potency or affinity are listed apart. The source made the active and inactive calls. Unless noted, the rule behind the calls is not given here.

Assay [1] can be described thus: antimalarial activity against Dd2 strain (AID 2302;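 active = growth inhibition above 50% at the single 2 µM test dose, taken to imply half-maximal potency below 2 µM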;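 note: 0% = DMSO untreated growth and 100% = chloroquine plus artemisinin killed control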). To be noted: P. falciparum Dd2 in RBCs, LDH growth readout, 72 h; at 2 µM; active compounds read high.
A short description of assay [2]: human hepatoma cell viability loss – ATP luminescence, cytotoxicity control for P. falciparum antimalarial project, primary screen (AID 2303;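 active = inhibition above 50%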;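 note: 0% = DMSO wells and 100% = digitonin-killed cells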). To be noted: HepG2 viability, 24-48 h, at 10 µM, active compounds read high.
Assay [3] has as its target L-lactate dehydrogenase (Plasmodium falciparum (isolate CDC / Honduras)) (UniProt Q27743). Put plainly: PfLDH activity inhibition – cell lysate, 3D7 strain, counter-screen for P. falciparum growth inhibition project (AID 2304).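 Note: 0% = vehicle and 100% = reference inhibitor.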 To be noted: P. falciparum 3D7 crude extract, LDH APAD/NBT absorbance; at 2 µM; active compounds read high. (A counterscreen serves to expose hits that act by an unwanted route or on another target.)

Assay [4] can be described thus: inhibition of 3D7 malaria parasite growth – strain 3D7 (AID 2306).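 Note: 0% = DMSO wells and 100% = chloroquine plus artemisinin control wells.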 To be noted: P. falciparum 3D7 erythrocytic growth, LDH absorbance, 72 h; at 2 µM; active compounds read high.
Assay [5] addresses Calcium-dependent protein kinase 1 (Plasmodium falciparum (isolate 3D7)) (UniProt P62344). Put plainly: PfCDPK1 kinase inhibitors, biochemical, TCAMS library (AID 1159585; cut-off not given, nearly all actives have IC50 up to about 0.98 µM;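 note: inhibitors leave more ATP so luminescence rises with inhibition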). Particulars: recombinant PfCDPK1, Kinase-Glo ATP depletion luminescence.
Assay [6] deals with Plasmodium falciparum protein kinase 6 (PK6, PF3D7_1337100) (UniProt Q8IDW1). Put plainly: PfPK6 kinase inhibitors, biochemical, TCAMS library (AID 1159586). Particulars: recombinant PfPK6, Kinase-Glo ATP depletion luminescence. (Kinase-Glo reads ATP consumption through a luciferase reaction.)
In assay [7] the target is Protein kinase 7 (PK7), Plasmodium falciparum 3D7 (PF3D7_0213400) (UniProt Q7YTF7). Put plainly: inhibition of Plasmodium PK7 catalytic activity – biochemical, TCAMS antimalarial set, Kinase-Glo luminescence (AID 1159587). To be noted: recombinant PfPK7, Kinase-Glo ATP depletion luminescence.
Assay [8] addresses Calcium-dependent protein kinase 4 (Plasmodium falciparum (isolate 3D7)) (UniProt Q8IBS5). Put plainly: PfCDPK4 kinase inhibitors, biochemical, TCAMS library (AID 1159588; cut-off not given, nearly all actives have IC50 up to about 0.91 µM). Particulars: recombinant PfCDPK4, Kinase-Glo ATP depletion luminescence.

Sequence of Plasmodium falciparum protein kinase 6 (PK6, PF3D7_1337100) (Q8IDW1 1-305): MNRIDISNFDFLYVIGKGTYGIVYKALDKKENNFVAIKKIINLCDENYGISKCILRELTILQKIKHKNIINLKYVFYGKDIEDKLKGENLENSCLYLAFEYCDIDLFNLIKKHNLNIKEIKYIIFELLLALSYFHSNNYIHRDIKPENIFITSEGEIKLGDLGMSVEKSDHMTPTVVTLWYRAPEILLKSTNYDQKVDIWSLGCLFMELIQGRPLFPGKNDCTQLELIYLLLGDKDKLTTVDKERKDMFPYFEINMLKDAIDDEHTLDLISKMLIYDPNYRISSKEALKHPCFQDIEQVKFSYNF
Sequence of Calcium-dependent protein kinase 4 (Plasmodium falciparum (isolate 3D7)) (Q8IBS5 whole entry, looked up): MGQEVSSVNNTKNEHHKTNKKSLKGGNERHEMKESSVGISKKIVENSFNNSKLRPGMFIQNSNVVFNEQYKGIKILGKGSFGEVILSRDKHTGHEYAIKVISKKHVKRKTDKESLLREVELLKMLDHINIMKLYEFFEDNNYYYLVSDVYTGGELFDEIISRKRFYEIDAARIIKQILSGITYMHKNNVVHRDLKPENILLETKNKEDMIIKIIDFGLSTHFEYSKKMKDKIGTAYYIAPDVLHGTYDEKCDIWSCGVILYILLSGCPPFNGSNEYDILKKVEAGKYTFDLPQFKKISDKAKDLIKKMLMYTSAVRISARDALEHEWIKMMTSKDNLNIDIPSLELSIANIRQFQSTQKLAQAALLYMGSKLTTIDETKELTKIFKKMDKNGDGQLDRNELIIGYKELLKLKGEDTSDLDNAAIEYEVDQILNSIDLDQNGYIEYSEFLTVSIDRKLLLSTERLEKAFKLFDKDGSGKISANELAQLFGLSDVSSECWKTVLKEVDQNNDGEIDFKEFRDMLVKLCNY
Sequence of Calcium-dependent protein kinase 1 (Plasmodium falciparum (isolate 3D7)) (P62344 whole entry, looked up): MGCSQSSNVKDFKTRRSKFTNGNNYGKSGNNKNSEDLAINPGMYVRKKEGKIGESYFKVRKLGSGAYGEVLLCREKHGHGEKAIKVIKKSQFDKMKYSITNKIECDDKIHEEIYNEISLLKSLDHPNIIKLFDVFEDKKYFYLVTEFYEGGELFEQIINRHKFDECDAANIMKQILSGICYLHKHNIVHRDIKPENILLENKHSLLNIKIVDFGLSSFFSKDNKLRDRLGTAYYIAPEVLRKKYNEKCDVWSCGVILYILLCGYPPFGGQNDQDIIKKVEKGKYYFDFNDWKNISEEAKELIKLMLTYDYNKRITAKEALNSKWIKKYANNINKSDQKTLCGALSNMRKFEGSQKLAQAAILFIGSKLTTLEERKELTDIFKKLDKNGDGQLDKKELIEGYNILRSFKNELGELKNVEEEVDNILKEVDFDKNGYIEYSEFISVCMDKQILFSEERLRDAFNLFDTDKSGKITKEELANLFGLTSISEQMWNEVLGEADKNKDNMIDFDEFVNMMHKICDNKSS
Sequence of L-lactate dehydrogenase (Plasmodium falciparum (isolate CDC / Honduras)) (Q27743 whole entry, looked up): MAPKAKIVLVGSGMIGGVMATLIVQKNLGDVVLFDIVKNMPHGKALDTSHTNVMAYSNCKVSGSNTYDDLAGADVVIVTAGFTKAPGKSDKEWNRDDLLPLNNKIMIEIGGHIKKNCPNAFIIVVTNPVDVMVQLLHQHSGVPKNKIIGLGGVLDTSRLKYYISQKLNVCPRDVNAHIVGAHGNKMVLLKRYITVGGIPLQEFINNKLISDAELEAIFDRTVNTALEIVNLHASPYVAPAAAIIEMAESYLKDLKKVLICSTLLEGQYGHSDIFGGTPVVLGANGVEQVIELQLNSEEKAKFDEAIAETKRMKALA
Sequence of Protein kinase 7 (PK7), Plasmodium falciparum 3D7 (PF3D7_0213400) (Q7YTF7 1-343): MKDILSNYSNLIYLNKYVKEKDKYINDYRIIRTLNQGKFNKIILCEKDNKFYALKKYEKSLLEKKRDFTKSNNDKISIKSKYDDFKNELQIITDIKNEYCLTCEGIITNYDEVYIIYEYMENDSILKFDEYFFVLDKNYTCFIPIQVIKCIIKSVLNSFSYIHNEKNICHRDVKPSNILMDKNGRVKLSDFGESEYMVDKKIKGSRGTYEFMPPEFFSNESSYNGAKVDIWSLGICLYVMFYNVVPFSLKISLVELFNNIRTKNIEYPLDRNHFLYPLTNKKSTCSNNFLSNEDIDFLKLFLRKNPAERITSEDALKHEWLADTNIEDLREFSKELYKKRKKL

Usually inhibition stands for the relative decrease from the control value, in per cent. For the compound `COc1ccccc1NC(=O)Nc1cccc(-c2ccc(-c3nc4ccc(C(F)(F)F)cc4[nH]3)cc2)c1`, the growth inhibition in assay [1] was 76% (active); in assay [4] it was 100% (active). For the same compound, the inhibition in assay [2] was 28%; in assay [3], 5%. Moreover, the result in assay [5], in assay [6], in assay [7] and in assay [8] was inactive.
Take `COc1cc(Cc2cnc(N)nc2N)cc(OCCn2ccccc2=O)c1OC`: the growth inhibition in assay [1] was -3%; in assay [4] it was 97% (active). Moreover, the inhibition in assay [2] was 4%; in assay [3] it was 2%. Besides, the result in assay [5], in assay [6], in assay [7] and in assay [8] was inactive.
For the compound `COc1ccc(NC(=O)c2csc(-c3cc(NC(=O)c4ccnc(N5CCCC5)c4)ccc3C)c2)cc1N1CCN(C)CC1`, the values for the growth inhibition in assay [1] and in assay [4] were 80% (active) and 100% (active), respectively. Moreover, the inhibition in assay [2] was 4%; in assay [3], 1%. Besides, the result in assay [5], in assay [6], in assay [7] and in assay [8] was inactive.
As to `c1ccc(CN2CCC(NCc3ccc(-c4cncc5ccccc45)cc3)CC2)cc1`, the growth inhibition in assay [1] is 19%; in assay [4] it was 98% (active). Besides, the inhibition in assay [2] was 21%; in assay [3], -3%. The outcome in assay [5], in assay [6], in assay [7] and in assay [8] was inactive.
For `Clc1ccc(OC2CCC(Cn3ccnc3)(c3ccc(Cl)cc3Cl)CC2)c(Cl)c1` (stereo not given), the figures for the growth inhibition in assay [1] and in assay [4] were 86% (active) and 98% (active), respectively. Also, the inhibition in assay [2] is 4%; in assay [3] it was -4%. Also, the result in assay [5], in assay [6], in assay [7] and in assay [8] was inactive.
Turning to `COc1ccc2nccc(NN=Cc3cccc([N+](=O)[O-])c3)c2c1`, the growth inhibition in assay [1] was 98% (active); in assay [4], 100% (active). The results for the inhibition in assay [2] and in assay [3] were 4% and -8%, respectively. Moreover, the result in assay [5], in assay [6], in assay [7] and in assay [8] was inactive.
As to `O=C(Cc1cnc[nH]1)Nc1cccc(-c2cccc(-c3nc4ccccc4[nH]3)c2)c1`, the growth inhibition is 60% (active) in assay [1] and 97% (active) in assay [4]. Moreover, the inhibition is 24% in assay [2] and -2% in assay [3]. In addition, the outcome in assay [5], in assay [6], in assay [7] and in assay [8] was inactive.
For the compound `CCCCc1cc(O)c2c(c1)OC(C)(C)C=C2C1=CCN(Cc2ccccc2)CC1`, the growth inhibition is 3% in assay [1] and 98% (active) in assay [4]. In addition, the inhibition in assay [2] is 9%; in assay [3], -5%. For the same compound, the outcome in assay [5], in assay [6], in assay [7] and in assay [8] was inactive.
In the case of `OCCN1CCN(C2Cc3ccc(F)cc3Sc3ccc(Cl)cc32)CC1` (stereo not given), the growth inhibition in assay [1] was 26%; in assay [4], 98% (active). Moreover, the inhibition is 56% (active) in assay [2] and 3% in assay [3]. In addition, the outcome in assay [5], in assay [6], in assay [7] and in assay [8] was inactive.
Regarding `CCCCOc1ccccc1C(=O)NCc1csc(-c2ccccc2)n1`, the growth inhibition was 91% (active) in assay [1] and 93% (active) in assay [4]. Also, the results for the inhibition in assay [2] and in assay [3] were 17% and 0%, respectively. The outcome in assay [5], in assay [6], in assay [7] and in assay [8] was inactive.
For `CCCCN(C(=O)c1ccccc1C)c1nnc(-c2ccccc2C)s1`, the growth inhibition was 94% (active) in assay [1] and 92% (active) in assay [4]. Moreover, the inhibition in assay [2] was 10%; in assay [3], 2%. Further, the outcome in assay [5], in assay [6], in assay [7] and in assay [8] was inactive.
Turning to `OC(CN1CCN(C2CCCCC2)CC1)Cn1c2ccccc2c2cc(Br)ccc21` (stereo not given), the growth inhibition in assay [1] was 89% (active); in assay [4], 97% (active). Also, the inhibition in assay [2] was 14%; in assay [3], -2%. The result in assay [5], in assay [6], in assay [7] and in assay [8] was inactive.
Turning to `Fc1ccccc1CNc1ncc(-c2ccsc2)c(-c2nccs2)n1`, the growth inhibition is 71% (active) in assay [1] and 86% (active) in assay [4]. Further, the inhibition was 11% in assay [2] and -6% in assay [3]. The result in assay [5], in assay [6], in assay [7] and in assay [8] was inactive.
Regarding `COc1ccc(-c2cc3ncnc(N4CCN(CCN5CCCC5)CC4)c3s2)cc1`, the growth inhibition in assay [1] was 90% (active); in assay [4] it was 98% (active). Besides, the inhibition is 22% in assay [2] and -2% in assay [3]. Also, the outcome in assay [5], in assay [6], in assay [7] and in assay [8] was inactive.
For the compound `Cc1ccc(N2C(N)=NC(N)=NC2(C)C)cc1Cl`, the figures for the growth inhibition in assay [1] and in assay [4] were 77% (active) and 90% (active), respectively. Further, the inhibition in assay [2] was 66% (active); in assay [3], -4%. The result in assay [5], in assay [6], in assay [7] and in assay [8] was inactive.
On to `Cc1cccc2[nH]c(-c3ccc(-c4cccc(NC(=O)Nc5ccc(Cl)cc5)c4)s3)nc12`, for which the growth inhibition is 52% (active) in assay [1] and 102% (active) in assay [4]. For the same compound, the inhibition in assay [2] was 25%; in assay [3] it was -1%. In addition, the result in assay [5], in assay [6], in assay [7] and in assay [8] was inactive.
Turning to `OC(CNc1ccnc(Nc2ccc(Cl)cc2)n1)c1cccc(C(F)(F)F)c1` (stereo not given), the growth inhibition was 84% (active) in assay [1] and 101% (active) in assay [4]. For the same compound, the inhibition in assay [2] is 9%; in assay [3] it was 4%. Besides, the result in assay [5], in assay [6], in assay [7] and in assay [8] was inactive.
As for `CCCCCCOc1ccc(C(=O)N[C@H]2CCN(CCCCCNC(=O)/C=C/c3ccc(Cl)c(Cl)c3)C2)cc1`, the growth inhibition in assay [1] was 25%; in assay [4], 99% (active). For the same compound, the inhibition in assay [2] is 10%; in assay [3], -5%. Further, the result in assay [5], in assay [6], in assay [7] and in assay [8] was inactive.
For `CCOC(=O)/C(=N\OC(C(=O)OC(C)(C)C)c1ccccc1)c1csc(NC(c2ccccc2)(c2ccccc2)c2ccccc2)n1` (stereo not given), the figures for the growth inhibition in assay [1] and in assay [4] were 68% (active) and 89% (active), respectively. The inhibition was 14% in assay [2] and 5% in assay [3]. In addition, the outcome in assay [5], in assay [6], in assay [7] and in assay [8] was inactive.
As to `Cc1c(Cl)cccc1S(=O)(=O)Nc1ccc(CCN2CCC(N)CC2)cc1`, the growth inhibition was 4% in assay [1] and 90% (active) in assay [4]. Moreover, the inhibition in assay [2] is 23%; in assay [3], 0%. For the same compound, the outcome in assay [5], in assay [6], in assay [7] and in assay [8] was inactive.
